The sample as a whole holds a higher share of hits than the screen did.
IL-1B inflam inh: inflammasome signaling inhibition, IL-1 beta readout | THP-1 LPS/ATP IL-1B secretion, AlphaLISA, 16 h; hits give low values | activity change, % at 57.5 µM | 360,000 tested, 4.7% active; in the data active means activity change below about -50%; inconclusive means mostly about -30% to -49%
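Secreted IL-1B measured by AlphaLISA bead assay after 16 h compound exposure of THP-1 cells; compounds (final up to 57.5 uM) added 1 h before LPS (250 ng/mL) and ATP (1.25 mM) stimulation; lower signal means less secretion.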
TDP1 cell noCPT: qHTS for Inhibitors of human tyrosyl-DNA phosphodiesterase 1 (TDP1): qHTS in cells in absence of CPT | DT40 Tdp1-/- hTDP1 cells, no CPT, ATP luminescence, 48 h | Potency, µM (highest dose often 46.2 µM), inactives show top-dose activity change, negative = growth inhibition, actives largely listed as inhibitors | 420,000 tested, 15% active | AID 686978, 2013; further: potency means the concentration at half of the fitted maximal effect; nearly all actives have a fitted effect of over 55% in size
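Cells were dispensed at 400 per well, compounds added by pin tool, plates incubated ≥48 hr at 37 °C, then CellTiter-Glo added for 30 min at room temperature before luminescence reading. Line: DT40 Tdp1-/- complemented with hTDP1; camptothecin omitted.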
HT1080-NT tox: kills 2HG-producing HT-1080-NT fibrosarcoma cells | HT-1080-NT fibrosarcoma viability, CellTiter-Glo ATP luminescence, 48 h | Potency, µM (highest dose often 46.1 µM), for inactives: at the top dose activity, negative = less viability, usual class: cytotoxic | 360,000 tested, 1.6% active;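 further: NT is the 2HG producing partner of a matched IDH1 knockdown line; potency means the concentration at half of the fitted maximal effect; 0% = DMSO-treated cells and -100% = media-only wells without cells; nearly all actives have a fitted effect of over 55% in size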
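Viability of the 2HG-overproducing fibrosarcoma line after 48 hours of compound exposure at 37 degrees C was determined by luminescence with CellTiter-Glo, and concentration-effect curves were then fitted and categorized.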
HT1080 IDH1KD tx: toxicity to HT-1080 IDH1 knockdown cells (counter line); HT-1080 IDH1 knockdown viability, ATP luminescence, 48 h; Potency, µM (titrated, usually from 46.1 µM), for inactives: at the highest dose activity, negative = toxicity, most hits filed as cytotoxic; 360,000 tested, 2% active;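 further: potency means the concentration at half of the fitted maximal effect; 0% = DMSO wells and -100% = cell-free medium wells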
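Luminescent ATP read-out (CellTiter-Glo, 10 min at room temperature) after 48 h compound exposure at 37 °C gave viability of IDH1-knockdown HT-1080 cells. Activity was normalised to DMSO and cell-free wells, then fitted as concentration-response curves.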
DT40 TDP1 CPT: DT40-hTDP1 cell growth loss with CPT. chicken DT40 Tdp1-/-;hTDP1 cells + 20 nM CPT, ATP luminescence, 48 h. Potency, µM (highest dose often 46.2 µM), inactives show at the top dose activity change, negative = growth inhibition, hits mostly inhibitors. 420,000 tested, 12% active. AID 686979; further: potency means the concentration at half of the fitted maximal effect; nearly all actives have a fitted effect of over 55% in size
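Chicken DT40 Tdp1-/- cells stably complemented with human TDP1 were seeded at 400 cells/well in medium containing 20 nM camptothecin, exposed to pin-transferred compounds, and grown at 37 °C for at least 48 hr. Viability was read as ATP luminescence.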
12-LOX inh: ALOX12 (human) lipoxygenase inhibition | Potency, µM (highest dose often 108 µM), for the others: at the top dose activity change, negative = inhibition, actives largely listed as inhibitors | 580,000 tested, 1.1% active | P18054 | purified 12hLO, xylenol orange hydroperoxide absorbance; further: potency means the concentration at half of the fitted maximal effect
Target sequence (P18054 whole entry, looked up): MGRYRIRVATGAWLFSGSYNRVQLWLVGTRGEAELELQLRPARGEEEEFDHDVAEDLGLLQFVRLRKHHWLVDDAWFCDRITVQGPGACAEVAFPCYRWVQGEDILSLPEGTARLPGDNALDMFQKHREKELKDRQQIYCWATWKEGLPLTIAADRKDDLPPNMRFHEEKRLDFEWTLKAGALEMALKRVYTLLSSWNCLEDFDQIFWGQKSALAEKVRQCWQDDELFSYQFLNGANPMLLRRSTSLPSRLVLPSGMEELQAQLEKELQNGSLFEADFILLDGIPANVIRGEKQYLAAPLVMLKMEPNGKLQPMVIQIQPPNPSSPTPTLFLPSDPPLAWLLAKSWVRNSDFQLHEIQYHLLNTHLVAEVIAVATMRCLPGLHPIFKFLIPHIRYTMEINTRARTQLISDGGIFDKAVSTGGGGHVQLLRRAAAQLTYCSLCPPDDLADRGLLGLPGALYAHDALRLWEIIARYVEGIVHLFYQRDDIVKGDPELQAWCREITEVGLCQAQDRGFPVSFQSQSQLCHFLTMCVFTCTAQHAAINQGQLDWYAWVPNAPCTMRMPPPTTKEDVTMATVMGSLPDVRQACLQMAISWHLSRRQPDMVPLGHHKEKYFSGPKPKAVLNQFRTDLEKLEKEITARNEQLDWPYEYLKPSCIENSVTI
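Purified human 12hLO (150 nM final) in 25 mM Hepes, 0.01% Triton X-100, pH 7.0 was preincubated 15 min at room temperature with compound. Then 40 uM arachidonic acid was added, 30 min. Hydroperoxide was read by Fe-XO absorbance ratio 573/405 nm.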
Numbers without * were called inactive; i = inactive; ? = inconclusive; nt = no result shown; [ ] = another dose, or the depositor's remark. Unless noted, the call rests on the fitted dose curve; in most records, active means well fitted curve in the direction sought with a large enough effect; inconclusive means small, poorly fitted or top-dose-only effect, or another doubt; inactive means no such curve, though single readings can be large; an effect the other way counts as inactive or inconclusive. Unless noted, on the % scale 0 is the no-effect control and ±100 the full control effect.

SMILES	IL-1B inflam inh	TDP1 cell noCPT	HT1080-NT tox	HT1080 IDH1KD tx	DT40 TDP1 CPT	12-LOX inh
COc1cccc(N2CCN(S(=O)(=O)c3ccc(-c4cnc(C5CC5)o4)cc3)CC2)c1	23	0%	-4%	0%	-20%	6%
COCCOC1CCN(C(=O)c2ccc(OC)nc2)CC1	nt	nt	nt	nt	nt	38%
CCc1ccc(-c2cc(C)no2)cc1S(=O)(=O)NCCCN1CCN(c2ccccc2)CC1	-19	?	18µM*	?	?	0%
O=C(Cc1cccs1)Nc1nnc(Cc2ccccc2)s1	42	?	-13%	3%[9.24 µM]	?	45µM*
O=C(NC(=S)NCCN1CCOCC1)c1ccc(F)cc1	i	-19%	2%	-1%	-13%	5%
O=C(O)COc1ccccc1/C=N/NC(=O)c1cc(-c2ccc(Cl)cc2)nc2ccccc12	0	6.5µM*	-8%	0%	-14%	?
CCCCC(O)(c1ccc(OC)cc1)C(CN1CCOCC1)c1ccccc1 (stereo not drawn)	?	23µM*	?	?	18µM*	?
Cc1ccc(-n2cc(CN3CCN(Cc4nccn4C)CC3)c(-c3ccc(F)cc3)n2)cc1	?	?	?	?	?	0%
Cc1cnc(CC2CCN(C(=O)c3cccnc3)C2)n1C(C)C (stereo not drawn)	nt	nt	nt	nt	nt	8%
Cc1ccc(S(=O)(=O)CCC(=O)Nc2cc(C)on2)cc1	12	-9%	5%	9%	-7%	-3%
Cc1ccc(N(C(C)C(=O)NCc2ccc(Cl)cc2Cl)S(C)(=O)=O)cc1C (stereo not drawn)	nt	nt	nt	nt	nt	-46%
Cc1cc(C)n2nc(C(=O)N/N=C/c3c4ccccc4cc4ccccc34)nc2n1	-8	21µM*	?	?	23µM*	-11%
CCCCn1c(CCl)nc2cc(S(=O)(=O)N3CCOCC3)ccc21	nt	6.5µM*	-10%	?	4.6µM*	3%
CCC(=O)N1CCc2cc(S(=O)(=O)CCC(=O)Nc3ccc(Cl)c(C(F)(F)F)c3)ccc21	nt	8.2µM*	nt	nt	16µM*	-4%
CCc1cccc(Nc2c3c(nc4ncnn24)CCC3)c1	86	21µM*	11%	-1%	?	3%
Cc1cc(SCC(=O)c2ccccc2)n2ncc(-c3ccccc3)c2n1	-6	7.3µM*	21%	0%	?	3%
Cc1cccc(CNc2nc(-c3ccccc3CN(C)C)nc3ccccc23)c1	nt	5.2µM*	nt	nt	13µM*	?
CC(C)CCn1c(SCc2ccc(Cl)cc2)nc2c1c(=O)[nH]c(=O)n2C	-14	18µM*	2%	1%	16µM*	?
O=C1NCCCCCN(C(=O)Nc2ccccc2F)[C@H]2CCCC[C@@H]12	nt	nt	nt	nt	nt	32%
CCNC(=O)C1(C)CCN(C(=O)c2ccc(C#N)cc2)C1 (stereo not drawn)	13	0%	30%	22%	-8%	-14%
COc1ccc(C(=O)NC2CCN(c3cc(-c4ccc(Cl)cc4)[nH]n3)CC2)cc1	nt	nt	nt	nt	nt	27%
O=C(NCc1ccco1)C(c1ccccc1)N(C(=O)Cc1cccs1)c1ccccc1F (stereo not drawn)	?	26µM*	14%	2%	?	-35%
COCCN(C)C(=O)c1cn2cc(-c3ccc(F)cc3)n(CC=C(C)C)c(=O)c2n1	nt	nt	nt	nt	nt	27%
CC1CCCCC1NC(=O)NC(=O)COC(=O)c1nccnc1N (stereo not drawn)	19	-1%	9%	22%	-12%	-8%
O=C(CCNc1c(-c2ccccc2)nc2cnccn12)NC1CCCC1	nt	nt	nt	nt	nt	-6%
